Nrf2 ARE act: activates Nrf2 signaling; AREc32 ARE-luciferase reporter (MCF7-derived line), luminescence, 24 h; Potency, µM (doses to about 46.1 µM), for the others: top-dose activation, hits mostly activators; actives 0.31% (n = 410,000); also: potency is read from the fitted curve at half-maximal effect; % of control where 0% means no effect; nearly all actives have a fitted effect of over 65% in size
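Quantitative high-throughput format: AREc32 reporter cells, 1000 per well, received compound by pin transfer and were incubated 24 hr at 37 deg C, 5% CO2, before Steady-Glo luminescence detection.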
IL-2 act: activates IL-2 in a cell-based reporter assay. IL-2 activation reporter assay, cell-based qHTS; stimulated with anti-CD3/CD4/CD28 beads; in transgenic mouse T cells. activation, % (series mostly up to about 46 µM). actives 0.065% (n = 360,000); in the data active = activation above about 50%; inconclusive = mostly about 30% to 49%; also: 0% is about no effect
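Screening format: compound pinned onto unstimulated transgenic mouse T cells, 60 min incubation, then anti-CD3/anti-CD4/anti-CD28 bead stimulation for 18 hours at 37 degrees C, followed by EGFP and DsRed detection.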
BRCA1 expr up: increases BRCA1 expression; MCF7-BRCA1-FFLuc reporter, luminescence, 48 h; response scale: scaled: vehicle 0%, 10 µM genistein 100%; Potency, µM (doses to about 46.1 µM), without a hit: top-dose activation, actives largely listed as activators; actives 1.1% (n = 380,000); AID 624202; also: potency is read from the fitted curve at half-maximal effect; nearly all actives have a fitted effect of over 80% in size
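MCF7 cells carrying a BRCA1-firefly luciferase reporter (2000 cells/well, phenol-red free MEM) were attached for 2 h at 37 °C, then given compounds for 48 h. Luminescence was read 15 min after luciferase reagent; activity normalized to genistein (10 microM) and DMSO.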
ELG1 DNA repair: blocks ELG1-dependent DNA repair in HEK293T cells; HEK293T ELG1-luciferase reporter, luminescence, 16 h; DNA damage induced by 5-fluorouridine; Potency, µM (doses to about 46.1 µM), for inactives: at the top dose activity change, negative = inhibition, actives largely listed as inhibitors; actives 2.3% (n = 330,000); AID 504467; also: potency is read from the fitted curve at half-maximal effect; % is scaled to controls: 0 for no effect and ±100 for the full control effect; nearly all actives have a fitted effect of over 55% in size
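Cells (2,000 per well) received 5-fluorouridine plus test compound or DMSO and were incubated 16 hr at 37 °C, 5% CO2. Luciferase activity was read by luminescence 30 min after ONE-Glo addition; signal suppression marked inhibition of damage-induced ELG1 function.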
* = called active by the depositor; ? = inconclusive; / = no result shown; [ ] = dose if it differs, or a comment. Hits are enriched below; roughly 3.1% of the tested compounds scored in any of these assays. Unless noted, calls follow the shape of the dose curve; as a rule, active = well fitted curve in the direction sought with a large enough effect; inconclusive = small, poorly fitted or top-dose-only effect, or another doubt; inactive = no such curve, though single readings can be large; an effect the other way counts as inactive or inconclusive.

SMILES	Nrf2 ARE act	IL-2 act	BRCA1 expr up	ELG1 DNA repair
CC(=O)NC(c1ccccc1)c1nc(-c2ccc(Cl)cc2)cs1 (stereo unspecified)	5%	0	6%	/
COc1ccc(-n2cnc3c(sc4nccc(N(C)C)c43)c2=O)cc1	-1%	1	27%	?
COc1cc2c(cc1OC)CN(CC(=O)Nc1ccccc1C(=O)NCc1ccccc1)CC2	4%	-1	-36%	23µM*
O=C(CCSc1ccccc1Cl)Nc1cccc([N+](=O)[O-])c1	5%	3	?	?
C/C(N)=C(/C#N)C(=O)COC(=O)c1cc(C)n(-c2ccc(F)cc2)c1C	6%	0	8.9µM*	?
Cc1cccc(-n2nc(C(=O)c3ccco3)cc(-c3nc4ccccc4[nH]3)c2=N)c1	2%	4	-21%	13µM*
COc1cccc(C(=O)COc2ccc(NC(=O)c3cccs3)cc2)c1	3%	-2	-26%	15µM*
COc1ccc2cc3c(N)c(C(=O)N4CCCC4)sc3nc2c1	3%	0	?	?
Cc1ccc(N=Cc2sc(O)c3ccccc23)c(C)c1	9%	0	3.2µM*	?
COc1cccc(-c2nc(NCc3ccccc3)c3ccccc3n2)c1O	2%	0	-37%	2%
O=C(Nc1nc2nc(-c3ccccc3)cc(-c3ccccc3)n2n1)c1ccco1	6%	-2	-47%	8.2µM*
CC(CCO)Nc1nc2c(c(=O)n(C)c(=O)n2C)n1Cc1ccc(Br)cc1 (stereo unspecified)	7%	/	/	/
CCc1ccccc1N(C)S(=O)(=O)c1ccc2c(c1)C(C)(C)C(=O)N2C	3%	/	-5%	/
CCCn1c(SCc2nc(-c3ccc(OC)c(OC)c3)no2)nnc1-c1ccccc1	5%	/	2%	/
O=C1C(=Cc2cccc(F)c2)Cc2ccccc21	10µM*	1	2%	/
CC1CCN(C(=O)C2COc3ccccc3C2)CC1 (stereo unspecified)	0%	/	/	/
Cc1nn(-c2ccccc2)c(N2CCCC2)c1/C=N/NC(=O)c1cc(-c2cccs2)nc2ccccc12	0%	2	-26%	15µM*
COc1ccc(Cl)cc1NC(=O)[C@H]1O[C@@H]2OC(C)(C)O[C@@H]2[C@H]2OC(C)(C)O[C@H]21	0%	/	/	/
Cc1cccc(N2CCN(C(=O)CN3C(=O)COc4ccc(S(=O)(=O)N5CCCCCC5)cc43)CC2)c1C	0%	/	8%	/
O=C(NCc1ccccc1Cl)C1CCCN(c2nc3ccsc3c(=O)s2)C1 (stereo unspecified)	/	/	/	22%
CN(C(=O)COC(=O)/C=C/c1ccc2ccccc2n1)c1c(N)n(Cc2ccccc2)c(=O)[nH]c1=O	5%	0	-63%	?
COc1ccc(CNC(=O)/C=C/c2ccc(S(=O)(=O)N3CCOCC3)cc2)cc1	0%	0	-28%	?
CCc1ccc(NC(=O)c2sc3nc(C)cc(C)c3c2NC(=O)c2ccccc2OC)cc1	-1%	/	-5%	/
COc1ccc(C)cc1N(C)C(=O)c1sc2nc3n(c(=O)c2c1C)CCCCC3	0%	/	/	/
CCC(=O)N1CCCc2cc(S(=O)(=O)N3CCC(C(=O)NC4CCC(C)CC4)CC3)ccc21 (stereo unspecified)	2%	/	/	/
SMILES	Nrf2 ARE act	IL-2 act	BRCA1 expr up	ELG1 DNA repair
Cc1cc2nc(-c3cccc(NC(=O)CSc4ccc(Cl)cc4)c3)oc2cc1C	4%	/	/	/
Oc1ccc2c(c1)oc1cc(O)ccc12	13µM*	-2	43%	?
CC(=O)Nc1ccc(-c2ccnc3c2CC(C)(C(=O)NCc2ccc(N(C)C)cc2)O3)cc1 (stereo unspecified)	2%	1	-49%	/
CCc1nnc2c(Nc3ccc(N(CC)CC)cc3C)nc3ccccc3n12	0%	/	/	/
CN1CCN(c2ncc3c(n2)CCN(Cc2ccccc2Cl)C3)CC1	1%	/	/	/
COc1ccc(N2CCN(C(CNS(=O)(=O)c3c(C)cc(C)cc3C)c3ccco3)CC2)cc1 (stereo unspecified)	0%	/	/	/
O=c1[nH][nH]c2c1[C@H](C1CCCC1)O[C@H](CCc1ccccc1)C2	15%	-1	-3%	/
COc1ccc(N2CCN(c3nccs3)CC2)cc1	3%	0	11µM*	?
Cc1ccc(-c2nnc(Nc3ccc(C(=O)N(C)C)cc3)c3ccccc23)cc1S(=O)(=O)N(C)C	2%	/	/	/
C#CCOc1nc2c(c(=O)n(C)c(=O)n2C)n1Cc1ccccc1	0%	-1	-36%	18µM*
O=C(Nc1ccccc1)c1cccc(S(=O)(=O)NCc2ccco2)c1	15%	-2	3%	-15%
CC1CCc2c(sc(NC(=S)NC(=O)c3ccccc3)c2C#N)C1 (stereo unspecified)	10%	-4	11µM*	?
O=C(Nc1ccc(F)cc1)c1ccc(S(=O)(=O)N2CCOCC2)o1	4%	-1	-5%	16µM*
CCN(CC)S(=O)(=O)c1ccc(Cl)c(NC(=O)COC(=O)c2cccn2C)c1	0%	-1	-47%	15µM*
CC(=O)c1ccc(NC(=O)CCc2c(C)nn(-c3ccc4nncn4n3)c2C)cc1	-1%	/	/	/
O=C(NCc1nc2ccccc2[nH]1)C1=C[C@H](c2ccccc2)C[C@H](OCc2ccc(CO)cc2)O1	4%	-1	0%	21µM*
COc1ccc(OC)c(-c2nnc(-c3ccc(C)o3)o2)c1	11µM*	-1	-49%	17%
Cc1cccc(C(=O)OCC(=O)N2CCCCCC2)c1C	0%	0	5.6µM*	?
CS(=O)(=O)Nc1ccc(C2=NN(S(C)(=O)=O)C(c3ccc4c(c3)OCO4)C2)cc1 (stereo unspecified)	6%	1	4.5µM*	?
CCOC(=O)C1CCN(C(=O)c2ccc3c(c2)sc2nc(-c4ccccc4)cn23)CC1	7%	/	/	/
O=C(c1ccco1)N(CCCN1CCOCC1)c1nc(-c2ccc(Cl)cc2)cs1	4%	0	-51%	21µM*
CN(C)c1ccc(C=C(C#N)C(=O)c2ccccc2)cc1Br	0%	0	6%	/
CCn1c(SCC(=O)Nc2cccc(NC(=O)c3cccs3)c2)nnc1-c1ccncc1	2%	0	8%	18µM*
O=C(c1cc(-c2ccncc2)nc2ccccc12)N1CCN(c2ncccn2)CC1	0%	0	-1%	23µM*
CCC(C)Sc1nc2c(c(=O)[nH]c(=O)n2C)n1CC(O)COc1ccccc1C (stereo unspecified)	0%	-2	-74%	16µM*
SMILES	Nrf2 ARE act	IL-2 act	BRCA1 expr up	ELG1 DNA repair
O=C(c1ccc(Cn2c(=O)[nH]c3ccccc3c2=O)cc1)N1CCN(c2ccccn2)CC1	-1%	-2	3%	?
COc1ccc(Nc2c3c(nc4c(-c5ccccc5)c(C)nn24)CCC3)cc1	0%[9.22 µM]	0	-30%	15µM*
O=C(CCS(=O)(=O)c1ccccc1)Nc1ccc2c(c1)OCO2	4%	1	7.9µM*	?
CN(C1CCCCC1)S(=O)(=O)c1ccc(C(=O)N2CCN(c3nc4ccccc4s3)CC2)cc1	-1%	0	-54%	9.2µM*
CCOC(=O)c1[nH]c2ccc(OC)cc2c1NC(=S)N1CCN(c2ccccc2OC)CC1	3%	-4	-59%	7.3µM*
Cc1cccc(C(=O)NC(C(=O)Nc2nc(-c3ccccn3)cs2)C(C)C)c1 (stereo unspecified)	0%	2	-67%	2.9µM*
O=C(NCc1ccco1)c1sc2cc(F)ccc2c1Cl	?	-2	13µM*	?
CC(C)(C)OC(=O)NCCCCCNC(=O)c1[nH]cnc1C(=O)Nc1ccccc1	0%	-1	-63%	?
COc1ccccc1CNC(=O)c1ccc(N2CCCC2)c(NC(=O)NCc2ccc(F)cc2)c1	2%	/	/	/

Screening data from PubChem BioAssay.
